Data: PubChem BioAssay AID1345085 (National Center for Advancing Translational Sciences (NCATS), 2018)
Inconclusive results are not listed. Activity calls are given as the source filed them. The call rests on the fitted dose curve; in most records, active means well fitted cell-killing curve with a large enough effect; inconclusive means small, poorly fitted or top-dose-only effect, or effect the other way; inactive means no such curve, though single readings can be large or run the other way.

System: CAOV3
Experiment: Confirmatory qHTS for gynecologic anti-cancer compounds from libraries of approved drugs and bioactive compounds; further: nearly all actives have a fitted effect of over 55% in size
Conditions: gynecologic cancer cell panel viability, ATPlite luminescence, 48 h; series mostly up to 57.6 µM
Outline: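 Seeding 1,000 cells per well preceded overnight (16 h) attachment, after which 48 h drug treatment across 57.5 uM–0.977 nM (11 points) was applied. Remaining cellular ATP, detected by ATPlite luminescence, defined IC50.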
Potency means the concentration at half of the fitted maximal effect.

SMILES	Potency
COc1cc(C(=O)N2CCC(N3CCN(C)CC3)CC2)ccc1Nc1ncc2c(n1)N(C)c1ccccc1C(=O)N2C	10.9 µM (active)
CCCCN(CCCC)C(=O)CN1C[C@H](c2ccc3c(c2)OCO3)[C@@H](C(=O)O)[C@@H]1c1ccc(OC)cc1	inactive
S=c1nc[nH]c2nc[nH]c12	0.769 µM (active)
CN(C)C1CCN(C(=O)c2ccc(NC(=O)Nc3nc(N4CCOCC4)nc(N4CCOCC4)n3)cc2)CC1	0.611 µM (active)
CN(C)C(CCOc1cccc2ccccc12)c1ccccc1 (centres undefined)	30.6 µM (active)
Cc1cc(CN2CCN(c3c(Br)cnc4nc(-c5ccc(N6CCN(C)CC6)cc5)[nH]c34)CC2)no1	13.7 µM (active)
CCN1CCN(Cc2ccc(-c3cc4c(NC(C)c5ccccc5)ncnc4[nH]3)cc2)CC1 (centres undefined)	27.3 µM (active)
COc1cc2c(NC3CCN(C(C)C)CC3)nc(C3CCCCC3)nc2cc1OCCCN1CCCC1	8.63 µM (active)
COc1c(C)c2c(c(O)c1C/C=C(\C)CCC(=O)O)C(=O)OC2	inactive
CN(C)/N=N/c1nc[nH]c1C(N)=O	inactive
C[C@@H](Oc1cc(-c2cnn(C3CCNCC3)c2)cnc1N)c1c(Cl)ccc(F)c1Cl	17.2 µM (active)
CNC1CCC(N(Cc2cccc(-c3ccncc3)c2)C(=O)c2sc3ccccc3c2Cl)CC1 (centres undefined)	27.3 µM (active)
O=C(Nc1cccnc1)N1CCC(Cc2cccc(Oc3ccc(C(F)(F)F)cn3)c2)CC1	inactive
COc1cc2c(cc1-c1c(C)noc1C)ncc1[nH]c(=O)n(C(C)c3ccccn3)c12 (centres undefined)	1.09 µM (active)
CC(C)C[C@H](NC(=O)[C@H](Cc1ccccc1)NC(=O)c1cnccn1)B(O)O	0.0769 µM (active)
O=c1c2ccccc2nc2n1CCc1c-2[nH]c2ccccc12	inactive
Cc1ccc(C(=O)Nc2ccc(CN3CCN(C)CC3)c(C(F)(F)F)c2)cc1C#Cc1cnc2[nH]ncc2c1	30.6 µM (active)

SMILES	Potency
CC(C)n1nc(-c2cc3cc(O)ccc3[nH]2)c2c(N)ncnc21	19.3 µM (active)
O=C(Nc1cn[nH]c1-c1nc2ccc(CN3CCOCC3)cc2[nH]1)NC1CC1	0.122 µM (active)
O=C(CCCCCCC(=O)Nc1ccccc1)NO	12.2 µM (active)
CS(=O)(=O)c1ccc(-c2cnc(N)c(C(=O)Nc3ccccc3)n2)cc1	inactive
CC(C)c1nn(-c2c(Cl)cccc2Cl)c2nc(Cc3ccc(OCCO)cc3)[nH]c(=O)c12	inactive
Cn1c(=O)c(-c2c(Cl)cccc2Cl)cc2cnc(Nc3cccc(C(=O)O)c3)nc21	2.73 µM (active)
CCCC(Nc1nc(-c2ccc(NC(=O)NCC)c(OC)c2)ncc1C)c1cccnc1 (centres undefined)	inactive
O=C(NOC[C@H](O)CO)c1ccc(F)c(F)c1Nc1ccc(I)cc1F	inactive
COC(C(=O)N1Cc2[nH]nc(NC(=O)c3ccc(N4CCN(C)CC4)cc3)c2C1)c1ccccc1 (centres undefined)	1.53 µM (active)
CCc1nc(C(N)=O)c(Nc2ccc(N3CCC(N4CCN(C)CC4)CC3)c(OC)c2)nc1NC1CCOCC1	6.72 µM (active)
CC(=O)Nc1cccc(-n2c(=O)n(C3CC3)c(=O)c3c(Nc4ccc(I)cc4F)n(C)c(=O)c(C)c32)c1	inactive
COc1cc(N2CCC(N3CCN(C)CC3)CC2)ccc1Nc1ncnc(Nc2ccccc2S(=O)(=O)C(C)C)n1	15.3 µM (active)
Cc1cnc(Nc2cccc(CN3CCOCC3)c2)nc1Nc1cccc(S(=O)(=O)NC(C)(C)C)c1	10.9 µM (active)
CC(C)Oc1ccc(C(=O)NC(CNC(=O)CN(C)C)Cc2ccc(-c3cn4cccc(C(C)O)c4n3)cc2)cc1Cl (centres undefined)	inactive
CCc1c2c(nc3ccc(OC(=O)N4CCC(N5CCCCC5)CC4)cc13)-c1cc3c(c(=O)n1C2)COC(=O)[C@]3(O)CC	19.3 µM (active)
COc1ccc2c(c1OC)C(=O)O[C@@H]2[C@H]1c2c(cc3c(c2OC)OCO3)CCN1C	inactive
C#C[C@]1(O)CC[C@H]2[C@@H]3CCC4=CC(=O)CC[C@@H]4[C@H]3CC[C@@]21CC	inactive
